In the library only some 18% were active in any assay of this set; here they are far more common.
IL1B secr inh: qHTS for Inhibitors of Inflammasome Signaling: IL-1-beta AlphaLISA Primary Screen; actives 4.7% (n = 360,000); THP-1 LPS/ATP IL-1B secretion, AlphaLISA, 16 h; stronger effect = lower value; activity change, % at 57.5 µM; AID 743279, 2014; in the data active means activity change below about -50%; inconclusive means mostly about -30% to -49%
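THP-1 cells pretreated 1 hr with compounds (up to 57.5 uM final), then stimulated with LPS (250 ng/mL final) plus ATP (1.25 mM final); secreted IL-1B measured by AlphaLISA after 16 hr, decreased signal indicating inhibition.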
Six1-Eya2 inh: qHTS Assay for Inhibitors of the Six1/Eya2 Interaction | AID 651725, 2012 | AlphaScreen GST-Six1/His-Eya2 binding, biochemical; stronger effect = lower value | activity change, % (test concentration not listed) | actives 0.56% (n = 360,000) | Homeobox protein SIX1 (Homo sapiens) + Protein phosphatase EYA2 (Homo sapiens), …; in the data active means activity change below about -65%; inconclusive means mostly about -30% to -63%
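AlphaScreen with GST-Six1 and His-Eya2 (5X mix: 250 nM and 500 nM), glutathione donor and nickel acceptor beads; buffer 50 mM Tris pH 8.0, 300 mM NaCl, 1 mM TCEP; 1 h at 37 C in the dark.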
TDP1 inh: qHTS Assay for Inhibitors of Tyrosyl-DNA Phosphodiesterase (TDP1); Tyrosyl-DNA phosphodiesterase 1 (Homo sapiens), Q9NUW8; recombinant TDP1, AlphaScreen DNA substrate cleavage; actives 0.28% (n = 350,000); AID 485290, 2010; Potency, µM (series often up to 130 µM), most hits filed as inhibitors; further: nearly all actives have a fitted effect of over 40% in size
Target sequence (Q9NUW8 whole entry, looked up): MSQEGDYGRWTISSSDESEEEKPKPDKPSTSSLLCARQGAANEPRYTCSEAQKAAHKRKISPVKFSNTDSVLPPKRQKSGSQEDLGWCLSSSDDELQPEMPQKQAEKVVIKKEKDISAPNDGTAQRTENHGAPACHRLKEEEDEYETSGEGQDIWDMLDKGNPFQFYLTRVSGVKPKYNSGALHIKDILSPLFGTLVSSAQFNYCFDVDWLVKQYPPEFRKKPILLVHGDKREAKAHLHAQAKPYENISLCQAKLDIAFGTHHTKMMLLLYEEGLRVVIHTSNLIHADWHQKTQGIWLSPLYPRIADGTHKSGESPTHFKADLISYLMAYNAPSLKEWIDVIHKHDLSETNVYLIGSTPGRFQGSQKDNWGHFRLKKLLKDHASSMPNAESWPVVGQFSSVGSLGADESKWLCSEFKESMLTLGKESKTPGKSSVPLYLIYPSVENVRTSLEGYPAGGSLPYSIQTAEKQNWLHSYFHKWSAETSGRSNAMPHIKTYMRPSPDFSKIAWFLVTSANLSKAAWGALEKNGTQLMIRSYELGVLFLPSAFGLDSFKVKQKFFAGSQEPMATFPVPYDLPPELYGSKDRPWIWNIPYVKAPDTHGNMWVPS
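Recombinant human Tdp1 (E. coli-expressed, 1 nM final) preincubated with compounds 15 min at room temperature, then 5'-biotin/3'-phosphotyrosine-FITC DNA substrate (15 nM final) added for 5 min. AlphaScreen beads (10 ug/ml final) added 10 min; cleavage lowers signal.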
TDP1 cell CPT: qHTS for Inhibitors of human tyrosyl-DNA phosphodiesterase 1 (TDP1): qHTS in cells in presence of CPT; chicken DT40 Tdp1-/-;hTDP1 cells + 20 nM CPT, ATP luminescence, 48 h; Potency, µM (series often up to 46.2 µM), most hits filed as inhibitors; actives 12% (n = 420,000); further: nearly all actives have a fitted effect of over 55% in size
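Cell growth measured by CellTiter-Glo luminescence after a minimum 48 h, 37 C compound exposure with 20 nM CPT in Tdp1-knockout DT40 cells stably expressing hTDP1, seeded 400/well; qHTS titration format.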
CtBP-E1A inh: qHTS Assay for Inhibitors of the CtBP/E1A Interaction | CtBP / adenovirus E1A interaction (AlphaScreen) | AlphaScreen GST-E1A/His-CtBP binding, 1536-well; stronger effect = lower value | activity change, % (no concentration beside the values) | actives 0.49% (n = 340,000); in the data active means activity change below about -65%; inconclusive means mostly about -30% to -63%
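GST-E1A and His-tagged CtBP (125 nM each as 5X stock) were preincubated with pin-transferred compound for 2 h at 37 °C in the dark, then glutathione donor and nickel acceptor beads were added for 1 h before AlphaScreen reading.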
TDP1 cell noCPT: qHTS for Inhibitors of human tyrosyl-DNA phosphodiesterase 1 (TDP1): qHTS in cells in absence of CPT | DT40 Tdp1-/- hTDP1 cells, no CPT, ATP luminescence, 48 h | Potency, µM (highest dose often 46.2 µM), actives largely listed as inhibitors | actives 15% (n = 420,000) | AID 686978, 2013; further: nearly all actives have a fitted effect of over 55% in size
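Chicken DT40 Tdp1-/- cells complemented with human TDP1, screened without camptothecin (DMSO vehicle only), 400 cells/well. Compounds pin-transferred, cells incubated at 37 °C for at least 48 hr. Growth read as ATP-dependent luminescence (CellTiter-Glo, 30 min at RT).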
Numbers stand for hits; . = inactive; ? = inconclusive; / = no result given; [ ] = remark or other dose. Unless noted, the call rests on the fitted dose curve; in most records, active means well fitted curve in the direction sought with a large enough effect; inconclusive means small, poorly fitted or top-dose-only effect, or another doubt; inactive means no such curve, though single readings can be large; an effect the other way counts as inactive or inconclusive.

SMILES	IL1B secr inh	Six1-Eya2 inh	TDP1 inh	TDP1 cell CPT	CtBP-E1A inh	TDP1 cell noCPT
COc1cc(NC(=O)c2ccccn2)cc(OC)c1OC	.	.	.	16.4µM	/	?
CCOC(=O)c1c(CN2CCCCC2C)oc2ccc(OC)cc12 (stereo unspecified)	.	.	.	21µM	.	?
Cn1c(CCN2CCOCC2)nc2cc(NS(=O)(=O)c3ccccc3)ccc21	.	.	/	.	.	?
CCOC(=O)c1cccc(NC(=O)CCc2nc3cccnc3n2-c2ccccc2)c1	/	/	.	.	/	.
O=C(Nc1nnc(S(=O)(=O)N2CCCCCC2)s1)c1ccc(Br)cc1	.	.	.	.	.	.
CCC1CCCCN1CCCNC(=O)C1CCC(CNS(=O)(=O)c2c(C)cc(C)cc2C)CC1 (stereo unspecified)	.	.	.	29.1µM	.	?
C=CCc1cccc(/C=N/NC(=O)c2ccc3nc[nH]c3c2)c1O	.	.	.	9.2µM	?	5.8µM
COC(=O)c1csc(-c2ccc(CO)o2)n1	.	.	/	.	.	.
COc1ccc(-c2ccc(CN3C(C)C(=O)N(Cc4cn(CC5CCCCC5)nn4)CCS3(=O)=O)cc2)cc1 (stereo unspecified)	.	.	/	14.6µM	.	10.3µM
CCOC(=O)CC(NC(=O)c1ccco1)c1ccc(C)cc1 (stereo unspecified)	.	.	.	.	.	.
CN1CCN(CCCNC(=O)c2ccc3c(Cl)c4c(nc3c2)CCCC4)CC1	-55.9	.	.	?	/	20.6µM
COc1cc(CN2CCCCCC2)c([N+](=O)[O-])cc1OC	.	.	/	.	/	.
CCNc1ncc2nc(C)c(=O)n(CCc3ccccc3)c2n1	/	/	/	7.31µM	/	?
CC1(C)OC(=O)C2=C(C[C@@H](C3CCCCC3)O[C@@H]2c2ccc(F)cc2)O1	.	.	/	?	.	?
O=C(O)C1CCC(=O)N(C2CC2)C1c1ccccc1 (stereo unspecified)	.	.	.	.	.	.
C/C(=N\OC(=O)Nc1ccc(Cl)cc1)c1ccc(F)c(F)c1	-87	.	/	.	.	?
Cc1cc(N2CCOCC2)c2c(N)c(Br)cc(C)c2n1	?	.	.	?	.	3.3µM
CCOc1ccc(OCCC(=O)OCC(=O)N2CCN(S(=O)(=O)c3ccc(C)cc3C)CC2)cc1	.	.	/	?	.	.
Cc1ccc(CCNC(=O)CN2C(=O)COc3ccc(S(=O)(=O)N4CCCCC4)cc32)cc1	?	.	.	?	.	.
COc1ccc(-c2cc(C(=O)Nc3nc4ccccc4s3)c3ccccc3n2)cc1OC	.	.	.	14.6µM	.	?
OCCN1CCN(c2ncnc3c2c(-c2ccccc2)cn3-c2ccc(F)cc2)CC1	-97	.	.	?	.	26µM
COc1ccc(C)cc1NC(=O)CSCc1ccccc1C	.	.	/	.	.	?
CCOc1cc(NC(=S)NCC2CCCO2)c(OCC)cc1NC(=O)C1CC1 (stereo unspecified)	.	.	.	.	/	4.6µM
CCCCn1c(N)c(N(CCOC)C(=O)C2CCN(C(=O)c3ccc(Cl)cc3)CC2)c(=O)[nH]c1=O	.	.	.	.	.	.
COCCNC(=O)CCc1c(C)nc2c(c(C)nn2-c2ccc(C)cc2)c1C	.	.	.	?	/	18.4µM
SMILES	IL1B secr inh	Six1-Eya2 inh	TDP1 inh	TDP1 cell CPT	CtBP-E1A inh	TDP1 cell noCPT
CCC(C)NC(=O)C1CCN(S(=O)(=O)c2cccs2)CC1 (stereo unspecified)	.	.	.	.	.	.
CC(CCc1ccc(O)cc1)NCc1ccc(Br)cc1 (stereo unspecified)	.	.	/	12µM	.	16µM
Cc1nc2c(C(=O)NCCc3ccc(Cl)cc3)c[nH]n2c(=O)c1Cc1ccc(Cl)cc1	/	/	.	.	/	?
Cc1cccc(-c2nc3ccccc3n2Cc2ccccc2)c1	/	/	.	?	/	5.17µM
CCOC(=O)c1ccc2c(c1)C1C=CCC1C(C(=O)OCC)N2 (stereo unspecified)	.	.	/	?	.	?
C=C(CN(C)C)C(=O)c1cc(C)ccc1C	-101	.	/	0.58µM	.	1µM
COc1ccc(C(=O)CSc2nc3nn(-c4ccccc4)c(=O)c-3c3n2CCCCC3)c(OC)c1	.	.	/	?	.	?
Cc1ccc(NC(=O)c2cc(-c3ccco3)on2)cc1C	.	.	.	?	.	?
COc1ccc(SC[C@H](CC(C)C)N2CCN(CCc3ccccc3)CCC2=O)cc1	.	.	.	15µM	/	18µM
CN(CC(=O)Nc1cccc(F)c1)C(=O)/C=C/c1cc(Br)ccc1OC(F)F	.	.	.	4.6µM	.	5.8µM
CCCN(CC(=O)Nc1ccccc1OC)C(=O)c1ccncc1	.	.	.[0.0935 µM]	.	.	.
CN(C)CCCNc1ncnc2oc(-c3ccccc3)c(-c3ccccc3)c12	-82.7	.	/	?	.	?
O=[N+]([O-])c1nn(-c2ccc3c(c2)OCCO3)n(O)c1=NCc1ccc(F)cc1	-75.6	?	.	?	.	?
Clc1ccc2c(c1)C=Nc1c(NCc3ccccc3)ncnc1O2	.	.	.	.	.	.
CCOc1ccc(N(Cc2cc3cc(C)ccc3[nH]c2=O)C(=O)c2cccc(Cl)c2)cc1	/	/	.	9.2µM	/	?
CCOc1ccc(N=Cc2ccc([N+](=O)[O-])cc2)c(O)c1	-52	.	/	23µM	.	12µM
COc1cccc(NC(=O)N(CCN(C)C)C(C)c2cccnc2)c1 (stereo unspecified)	.	.	/	.	.	.
COc1cccc(CN2CCCC(N3CCc4ccccc4C3)C2)c1O (stereo unspecified)	.	.	.	.	.	.
O=C(Nc1cccc(Cl)c1)Nc1nnc(-c2ccncc2)s1	.	.	.	7.3µM	.	5.8µM
O=C(Nc1ccc(CN2CCOCC2)cc1)c1ccc(Cl)cc1Cl	.	.	/	.	.	.

High-throughput results (PubChem)
